Results published in PubChem BioAssay (NCATS).
Values joined by “and” are separate entries in the source; they are usually repeats but may differ in a detail not shown here. Equal values may be shown once. Records with an inconclusive call do not appear. Where a structure was tested more than once in an assay, its records may differ in their call. Active and inactive are the calls of the source. Unless noted, calls follow the shape of the dose curve; as a rule, active = well fitted curve in the direction sought with a large enough effect; inconclusive = small, poorly fitted or top-dose-only effect, or another doubt; inactive = no such curve, though single readings can be large; an effect the other way counts as inactive or inconclusive.

Experiments:
[1] = target: Cellular tumor antigen p53 (Homo sapiens) (UniProt P04637); test: Primary qHTS for small molecule compounds that upregulate eGFP-tagged delta133p53alpha (in N-terminal) cells. (AID 2060322); settings: NCI-H358 eGFP-delta133p53alpha fluorescence, 24 h; activation: stronger effect = higher value; also: nearly all actives have a fitted effect of over 75% in size; also: potency is read from the fitted curve at half-maximal effect;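 as to activation: cells pre-induced with doxycycline then dosed without doxycycline; 0% = DMSO vehicle and 100% = reference activator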
Chain of Cellular tumor antigen p53 (Homo sapiens) (P04637 whole entry, looked up): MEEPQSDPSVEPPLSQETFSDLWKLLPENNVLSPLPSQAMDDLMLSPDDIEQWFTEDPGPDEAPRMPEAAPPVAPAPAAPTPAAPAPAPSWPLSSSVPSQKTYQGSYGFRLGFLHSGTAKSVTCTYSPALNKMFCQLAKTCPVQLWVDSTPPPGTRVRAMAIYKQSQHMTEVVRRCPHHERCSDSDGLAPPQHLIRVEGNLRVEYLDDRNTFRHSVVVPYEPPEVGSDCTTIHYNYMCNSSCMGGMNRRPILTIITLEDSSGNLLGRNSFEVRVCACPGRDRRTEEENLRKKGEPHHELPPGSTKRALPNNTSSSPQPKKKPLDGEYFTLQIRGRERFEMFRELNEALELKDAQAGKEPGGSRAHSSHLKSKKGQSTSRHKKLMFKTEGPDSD
Method in brief: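 NCI-H358 cells pre-induced 24 h with 10 ng/ml doxycycline for eGFP-delta133p53alpha, plated dox-free and exposed 24 h at 37C to titrated compounds. Fixed, Hoechst-stained; gated GFP peak intensity by laser scanning cytometry, normalized to DMSO (0%) and 57.5 uM 5-azacytidine (100%).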

[2] = target: Aldehyde dehydrogenase, mitochondrial (Homo sapiens) (UniProt P05091); test: qHTS for Inhibitors of the Aldehyde Dehydrogenase Family (ALDH2) Primary screen (AID 2061308); settings: ALDH2 enzyme inhibition qHTS, 1536-well; series mostly up to 56 µM;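 also: plate controls were vehicle for no effect and reference inhibitor for full effect; nearly all actives have a fitted effect of over 55% in size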
[3] = target: Retinaldehyde dehydrogenase 3 (Homo sapiens) (UniProt P47895); test: qHTS for Inhibitors of the Aldehyde Dehydrogenase Family (ALDH1A3) Primary screen (AID 2061315); settings: ALDH inhibition qHTS; series mostly up to 56 µM;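 also: plate controls were DMSO vehicle for no effect and reference inhibitor for full effect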
[4] = BET inhibitor-based combinations targeting novel dependencies in MECOM-rearranged (r) AML: SET-2 cell line (AID 2202231); settings: SET-2 AML cells viability, CellTiter-Glo luminescence, 48 h; viability: stronger effect = lower value, concentration not given here; also: nearly all actives have a fitted effect of over 35% in size; also: potency is read from the fitted curve at half-maximal effect;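 as to viability: plate controls were DMSO treated cells for no effect and wells without cells for full effect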
Method in brief: (§1)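 Here, 11-point titrations of each agent were applied to 500 seeded cells and incubated 48 hr; CellTiter-Glo signal, scaled against DMSO and empty wells, was integrated as AUC, then Z-scored within the individual line.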

[5] = BET inhibitor-based combinations targeting novel dependencies in MECOM-rearranged (r) AML: HNT-34 cell line (AID 2202234); settings: HNT-34 AML viability, CellTiter-Glo luminescence, 48 h; series mostly up to 46 µM; also: nearly all actives have a fitted effect of over 35% in size; also: potency is read from the fitted curve at half-maximal effect
Method in brief: (§2)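 Normalized to DMSO and empty-well controls, the luminescence data from CellTiter-Glo after 48 hr drug exposure were fitted across 11 concentrations. Reported metrics are area under the dose-response curve and its Z-transformed form.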

[6] = BET inhibitor-based combinations targeting novel dependencies in MECOM-rearranged (r) AML: UCSD-AML1 cell line (AID 2202235); settings: UCSD-AML1 AML cells viability, CellTiter-Glo, 48 h; series mostly up to 46 µM; also: nearly all actives have a fitted effect of over 40% in size; also: potency is read from the fitted curve at half-maximal effect
Method in brief: as §2

[7] = BET inhibitor-based combinations targeting novel dependencies in MECOM-rearranged (r) AML: AML-191 cell line (AID 2202236; also: nearly all actives have a fitted effect of over 35% in size; also: potency is read from the fitted curve at half-maximal effect); settings: AML-191 viability, CellTiter-Glo luminescence, 48 h; series mostly up to 46 µM
Method in brief: as §1

[8] = BET inhibitor-based combinations targeting novel dependencies in MECOM-rearranged (r) AML: AML-194 cell line (AID 2202237; also: nearly all actives have a fitted effect of over 40% in size; also: potency is read from the fitted curve at half-maximal effect); settings: AML-194 (MECOM-r AML) viability, CellTiter-Glo, 48 h; series mostly up to 46 µM
Method in brief: as §1

[9] = BET inhibitor-based combinations targeting novel dependencies in MECOM-rearranged (r) AML: OCI-AML3 cell line (AID 2202232); settings: CellTiter-Glo luminescence, 48 h; Potency: OCI-AML3 viability; series mostly up to 46 µM; also: nearly all actives have a fitted effect of over 35% in size; also: potency is read from the fitted curve at half-maximal effect
Method in brief: as §1

[10] = BET inhibitor-based combinations targeting novel dependencies in MECOM-rearranged (r) AML: MV-4-11 cell line (AID 2202233); settings: MV-4-11 AML viability, CellTiter-Glo luminescence, 48 h; series mostly up to 46 µM; also: nearly all actives have a fitted effect of over 45% in size; also: potency is read from the fitted curve at half-maximal effect
Method in brief: as §2

[11] = target: Retinaldehyde dehydrogenase 3 (Homo sapiens) (UniProt P47895); test: qHTS for Inhibitors of the Aldehyde Dehydrogenase Family (ALDH1A3) Validation screen (AID 2061312); settings: ALDH1A3 enzyme inhibition qHTS validation, fluorescence; series mostly up to 84.7 µM; also: % is scaled to controls: 0 for no effect and ±100 for the full control effect; nearly all actives have a fitted effect of over 45% in size
[12] = target: Aldehyde dehydrogenase, mitochondrial (Homo sapiens) (UniProt P05091); test: qHTS for Inhibitors of the Aldehyde Dehydrogenase Family (ALDH2) Validation screens (AID 2061302; active = well fitted inhibition curve with a large enough effect; title and protocol of this record describe different tests;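 also: plate controls were DMSO vehicle for no effect and maximal DPI positive control response for full effect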); settings: ALDH inhibition qHTS; series mostly up to 42.6 µM

Compound	Potency [1]	activation [1]	Potency [2]	Potency [3]	viability [4]	Potency [5]	Potency [6]	Potency [7]	Potency [8]	Potency [4]	Potency [9]	Potency [10]	Potency [11]	Potency [12]
CNC(=O)CN1CCC(Oc2cc3c(Nc4cccc(Cl)c4F)ncnc3cc2OC)CC1	13.7 µM (active)	14.3% (inactive)	inactive	inactive	107% (inactive)	16.6 µM (active)	20.9 µM (active)	inactive	inactive					
Cc1cc(Nc2ncc(Cl)c(Nc3ccccc3S(=O)(=O)C(C)C)n2)c(OC(C)C)cc1C1CCNCC1	7.57 µM (active)	21.6% (inactive)	inactive	inactive		6.61 µM (active)	10.5 µM (active)	16.6 µM (active)	9.34 µM (active)	23.5 µM (active)	9.34 µM (active)	4.68 µM (active)		
C[C@]12CC[C@@H]3c4ccc(O)cc4CC[C@H]3[C@@H]1CC[C@@H]2OC(=O)CCC1CCCC1	30.9 µM (active)	19.6% (inactive)	inactive	inactive									inactive	
O=C(Nc1cc(C(F)(F)F)cc(C(F)(F)F)c1)c1cc(Cl)ccc1O	3.01 µM (active)	2.31% (inactive)	inactive	inactive		2.35 µM (active)	1.66 µM (active)		2.63 µM (active)	2.35 µM (active)	2.09 µM (active)	1.86 µM (active)		
CN1c2ccccc2C(=O)N2CCc3c([nH]c4ccccc34)C21 (centres undefined)	2.69 µM (active)	-3.8% (inactive)	inactive	inactive		1.86 µM (active)	1.66 µM (active)	1.32 µM (active)	1.32 µM (active)		2.95 µM (active)	3.32 µM (active)		
CN1CCc2c(c3ccccc3n2Cc2ccc(C(=O)NO)cc2)C1	34.3 µM (active)	77.5% (inactive)	inactive	inactive		9.34 µM (active)		20.9 µM (active)	23.5 µM (active)	20.9 µM (active)	20.9 µM (active)	20.9 µM (active)		
CN1CCN(CCOc2cc(OC3CCOCC3)c3c(Nc4c(Cl)ccc5c4OCO5)ncnc3c2)CC1	12.2 µM (active)	-8.11% (inactive)	inactive	inactive		1.32 µM (active)		18.6 µM (active)	23.5 µM (active)			13.2 µM (active)	inactive	
CCNC(=O)Nc1ccc2ncc(Nc3ccc(C)cc3)nc2n1	30.1 µM (active)	-1.61% (inactive)	inactive	inactive										
COc1ccc(-c2cc3nccn3c(Nc3ncccc3C(N)=O)n2)cc1OC	4.78 µM (active)	14.1% (inactive)	inactive	inactive				8.33 µM (active)				0.372 µM (active)		
Cc1ccnc(NS(=O)(=O)c2ccc(NC(=O)Nc3ccc(S(=O)(=O)Nc4nccc(C)n4)cc3)cc2)n1	9.68 µM (active)	21% (inactive)	inactive	inactive	112% (inactive)	inactive	inactive	inactive	inactive			inactive		
Cc1nccn1CC1CCc2c(c3ccccc3n2C)C1=O (centres undefined)	34.7 µM (active)	4.27% (inactive) and -3.67% (inactive)	inactive	inactive										
Nc1nc(NCCNc2ncc(-n3ccnc3)c(-c3ccc(Cl)cc3Cl)n2)ccc1[N+](=O)[O-]	8.49 µM (active)	-14% (inactive)	inactive	inactive	116% (inactive)	4.17 µM (active)					inactive	8.33 µM (active)		
O=C(O)c1ccc2c(c1)nc(Nc1cccc(Cl)c1)c1ccncc12	23.9 µM (active)	37.3% (inactive)	inactive	inactive		2.63 µM (active)	5.9 µM (active)	7.42 µM (active)	7.42 µM (active)		8.33 µM (active)	3.32 µM (active)		
Fc1cc(-c2cccc3ncc(-c4cnn(C5CCNCC5)c4)nc23)cc(F)c1CN1CCOCC1	27.3 µM (active)	-17.4% (inactive)	inactive	inactive		2.35 µM (active)	3.32 µM (active)	10.5 µM (active)		4.68 µM (active)	11.8 µM (active)	0.934 µM (active)		
CN(C)c1ccc(/C=C2\C(=O)Nc3ccccc32)cc1	43.2 µM (active)	-19.4% (inactive)											inactive	inactive
CCCNC(=O)Nc1ccc(Oc2ncnc3cc(OC)c(OC)cc23)cc1Cl	26.9 µM (active)	17.1% (inactive)	inactive	inactive		inactive	inactive	inactive	inactive		inactive			
